These results are taken from PubChem BioAssay (NCI).

Experiment in all cases: NCI-60 one-dose screen, 48 h (100 = growth as untreated, 0 = no growth, -100 = all killed)
Details in all cases: 10 µM unless noted

Assay [1] concerns NCI-H23 lung.
Assay [2] relates to NCI-H226 lung.
For assay [3], the system named is NCI-H322M lung.
Assay [4] has as its system HOP-62 NSCLC.
In assay [5] the test system is NCI-H460 lung.
For assay [6], the system named is HOP-92 NSCLC.
The subject of assay [7] is NCI-H522 lung.
Assay [8] has as its system A549/ATCC NSCLC.
Assay [9] relates to 786-0 renal.
In assay [10] the test system is COLO 205 colon.
In assay [11] the test system is DU-145 prostate.
Assay [12] deals with K-562 leukemia.
The test system of assay [13] is MALME-3M melanoma.
Assay [14] deals with MDA-MB-231 breast.
Assay [15] has as its system RXF 393 renal.
The subject of assay [16] is SF-268 CNS.
Assay [17] relates to SF-295 CNS.
The subject of assay [18] is SF-539 CNS.
Assay [19] relates to UACC-257 melanoma.
The test system of assay [20] is M14 melanoma.

Molecules are shown by their SMILES. About 83,000 compounds went through this panel and 20% of them were active in at least one assay; those are over-represented in the sample as a whole.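 Single-dose data. Exposure time 48 hours. Values below 10 considered active.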 A number with no mark means an inactive call. The source made the active and inactive calls.

For `NCCCNc1nc2ccccc2c2c(=O)c3cc(Cl)ccc3sc12`, the growth is 45.7% in [1]; 93.1% in assay [2]; 39.5% in assay [3]; -82.9% (active) in assay [4]; -83.8% (active) in [5]; -7.36% (active) in assay [6]. Further, the growth was -83.6% (active) in assay [7]; -18.4% (active) in assay [8]; 2.76% (active) in [9]; -83.6% (active) in assay [10]; -76.9% (active) in assay [11]; -70.1% (active) in assay [12]. For the same molecule, the growth in assay [13] was -38.3% (active); in assay [14] it was -82.9% (active); in assay [15], 47.1%; in assay [16], 37.7%; in assay [17] it was 4.81% (active); in assay [18] it was 55.7%. Besides, the growth in [19] is 74.9%; in assay [20], -48.2% (active).

For the molecule `CCOC(=O)C1=C(c2ccccc2)N=C2N(c3ccccc3)N=C(C(C)=O)N2C1c1ccc(F)cc1` (stereo not given), the growth in assay [1] was 105%; in [2] it was 97.7%; in [3] it was 99.2%; in assay [4], 98.6%; in [5], 100%; in assay [6], 93.3%. Further, the growth in [7] was 97.3%; in assay [8], 101%; in assay [9], 99.6%; in assay [10], 113%; in assay [11], 106%; in assay [12] it was 96.3%. Moreover, the growth in assay [13] is 97.7%; in assay [14], 98.8%; in assay [15], 75.5%; in [16], 99.2%; in assay [17], 98.6%; in assay [18], 101%. In addition, the growth in assay [19] is 113%; in [20] it was 101%.

Take `COc1cc2c3c(c4c5ccccc5[nH]c4c2c(OC)c1OC)C(=O)N(CCN1CCCCC1)C3=O`: the growth is 17.5% in assay [1]; 28.2% in assay [2]; 32% in [3]; 41.7% in [4]; -48.3% (active) in [5]; 48.7% in assay [6]. For the same molecule, the growth in assay [7] is 36.3%; in assay [8], -63.3% (active); in assay [9], -85.9% (active); in [10], 28.3%; in assay [11], -91.2% (active); in assay [12] it was 3.53% (active). Further, the growth in assay [13] was 32%; in assay [14] it was 38.1%; in assay [15] it was -9.89% (active); in [16], 22.7%; in assay [17] it was 32.9%; in assay [18] it was 41.4%. Besides, the figures for the growth in [19] and in assay [20] were 42.2% and 12.3%, respectively.

For the molecule `COC12C=C/C(=C(/C(=O)OCc3csc(SC)n3)C(=O)CCCCCCCCC3(OC)C=C/C(=C(/C(=O)OCc4cnc(SC)s4)C(=O)CCCCCCCC1)O3)O2` (stereo not given), the growth is 15.7% in assay [1]; 12% in assay [2]; 46.5% in assay [3]; 58.7% in [4]; 27.2% in assay [5]; 78.2% in assay [6]. In addition, the growth in assay [7] was 24.2%; in assay [8] it was 39.8%; in [9], 35.1%; in assay [10], 25.5%; in [11], 50.3%; in assay [12], 25.3%. The growth in assay [13] is -1.67% (active); in [14] it was 19.1%; in assay [15] it was -35.4% (active); in [16], 44.7%; in assay [17] it was 14.8%; in assay [18], 27.4%. Moreover, the growth in [19] is 56.8%; in assay [20], 12%.

Turning to `COc1ccc2c(c1)c(-c1nc(-c3ccc4ccccc4c3)cs1)cn2C`, the growth was 87.1% in assay [1]; 85.3% in assay [2]; 85.1% in [3]; 90.4% in assay [4]; 98.4% in assay [5]; 93% in assay [6]. The growth in [7] was 79.2%; in assay [8], 82.6%; in assay [9] it was 75.4%; in [10] it was 84%; in assay [11], 103%; in assay [12] it was 67.7%. The growth was 149% in [13]; 80.2% in assay [14]; 69.1% in assay [15]; 100% in assay [16]; 104% in assay [17]; 89% in [18]. Also, the results for the growth in [19] and in assay [20] were 94% and 96.9%, respectively.

In the case of `C/C(=C(\c1ccc(OCCN2CCCCCC2)cc1)c1ccc(OC(=O)c2ccccc2)cc1)c1ccc(Cl)cc1`, the growth in assay [1] is 46.7%; in assay [2], 87.5%; in [3], 71.7%; in assay [4], 71.7%; in assay [5] it was 3.62% (active); in assay [6], 56.2%. Further, the growth is 51% in assay [7]; 39.1% in assay [8]; 21.8% in assay [9]; 4.38% (active) in [10]; 66.1% in [11]; -4.61% (active) in assay [12]. For the same molecule, the growth in assay [13] is 17.3%; in assay [14], 51.1%; in assay [15], 19%; in [16], 43.1%; in assay [17], 44.4%; in assay [18] it was 58.5%. In addition, the growth is -7.06% (active) in assay [19] and 0.53% (active) in assay [20].

Regarding `Nc1cccc(-c2ccc(COc3ccc(CC4SC(=O)NC4=O)cc3)cc2)c1` (stereo not given), the growth in [1] is 70.5%; in assay [2], 94.1%; in assay [3] it was 89.6%; in [4], 48.4%; in [5], 43.8%; in [6], 42.3%. The growth in [7] is 29.7%; in assay [8], 44.8%; in assay [9], 77.9%; in assay [10], 101%; in [11], 83.2%; in assay [12] it was 21.6%. Moreover, the growth in assay [13] is 42.5%; in [14], 73.4%; in assay [15], 77.7%; in [16], 70.6%; in assay [17] it was 63.8%; in assay [18], 64.3%. Besides, the growth is 71% in [19] and 36.5% in assay [20].
